Source: PubChem BioAssay (NCI)
“And” between values parts separate entries of the source, which are not always exact repeats. Equal entries are not always repeated. About 79,000 compounds went through this panel and 15% of them were active in at least one assay; those are over-represented in the sample as a whole. More than one record can exist for a structure, and the calls need not agree. The source made the active and inactive calls. Cut-off read from the data, not from the text of the source: active = growth inhibition above about 70%; inactive = the rest.

Experiments:
[1] = NCI Yeast Anticancer Drug Screen. Data for the rad52 strain (AID 147);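 note: 0% = growth of vehicle-treated control cultures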; details: S. cerevisiae rad52 mutant growth inhibition, stronger effect = higher value
Summary of the method: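 Screen used a yeast mutant impaired in DNA repair. After compound exposure, growth was measured. Values reflect inhibition compared with vehicle-treated cells.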

[2] = NCI Yeast Anticancer Drug Screen. Data for the wt1 strain (AID 149);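 note: 0% = growth of vehicle-treated wt1 cultures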; details: S. cerevisiae wt1 strain (SPY 50644) growth inhibition, stronger effect = higher value
Summary of the method: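 Readout: yeast growth inhibition, normalised to vehicle controls, in the wt1 strain exposed to test compounds.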

[3] = NCI Yeast Anticancer Drug Screen. Data for the rad50EPP+ strain (AID 151);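 note: 0% = growth of vehicle-treated control cultures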; details: S. cerevisiae rad50 mutant strain, stronger effect = higher value
Summary of the method: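 Exposing the rad50EPP+ strain to each compound, growth was compared with vehicle-only cultures to give inhibition.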

[4] = NCI Yeast Anticancer Drug Screen. Data for the mgt1 strain (AID 153); details: S. cerevisiae mgt1 mutant growth inhibition, stronger effect = higher value
Summary of the method: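 Genetically defined yeast (mgt1) treated with compound; inhibition of growth expressed against vehicle-treated controls.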

[5] = NCI Yeast Anticancer Drug Screen. Data for the rad50 strain (AID 155);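 note: 0% = growth of vehicle-only cultures of the same strain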; details: S. cerevisiae rad50 strain growth inhibition, stronger effect = higher value
Summary of the method: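 Compounds were tested on a yeast strain with an engineered DNA damage repair alteration; the reported value is growth inhibition normalised to vehicle treatment.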

[6] = NCI Yeast Anticancer Drug Screen. Data for the mec2-1 strain (AID 157); details: S. cerevisiae mec2-1 strain, stronger effect = higher value
Summary of the method: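 Readout is yeast growth inhibition, normalised to vehicle-treated controls, in the mec2-1 strain exposed to compound.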

[7] = NCI Yeast Anticancer Drug Screen. Data for the rad14 strain (AID 159);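 note: 0% = growth of vehicle-treated control cultures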; details: S. cerevisiae rad14 strain growth inhibition, stronger effect = higher value
Summary of the method: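 Compound-treated yeast with a defined DNA-repair lesion; growth inhibition normalised to vehicle-treated cultures.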

[8] = NCI Yeast Anticancer Drug Screen. Data for the sgs1 mgt1 strain (AID 161);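 note: 0% = growth of cultures given vehicle only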; details: S. cerevisiae sgs1 mgt1 strain, stronger effect = higher value
Summary of the method: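 Compounds are added to genetically altered yeast, and growth is compared with cultures given vehicle alone to give percent inhibition.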

[9] = NCI Yeast Anticancer Drug Screen. Data for the CLN2oe strain (AID 163);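 note: 0% = growth of vehicle-only control cultures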; details: S. cerevisiae CLN2oe strain, stronger effect = higher value
Summary of the method: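 Values reflect how much compound exposure reduced yeast growth, referenced to vehicle-exposed cells. Assay organism is a strain with a defined genetic change affecting cell-cycle control.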

[10] = NCI Yeast Anticancer Drug Screen. Data for the cln2 rad14 strain (AID 165);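 note: 0% = growth equal to vehicle treated cultures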; details: S. cerevisiae cln2 rad14 strain, stronger effect = higher value
Summary of the method: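 Relative to vehicle controls, growth inhibition of compound-treated cln2 rad14 yeast was recorded.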

[11] = NCI Yeast Anticancer Drug Screen. Data for the bub3 strain (AID 167); details: S. cerevisiae bub3 mutant strain, stronger effect = higher value
Summary of the method: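 Growth of a checkpoint-deficient yeast mutant is measured after compound exposure. Values represent inhibition relative to vehicle.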

[12] = NCI Yeast Anticancer Drug Screen. Data for the wt2 strain (AID 169);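 note: 0% = growth of vehicle-treated yeast cultures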; details: S. cerevisiae wt2 strain growth inhibition, stronger effect = higher value
Summary of the method: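 Values express reduction in yeast growth under compound treatment, referenced to vehicle-treated cells.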

[13] = NCI Yeast Anticancer Drug Screen. Data for the mlh1 strain (AID 171);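 note: 0% = growth of vehicle-treated control cultures of the same strain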; details: S. cerevisiae mlh1 strain growth inhibition, stronger effect = higher value
Summary of the method: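 Steps: expose the defined-mutant yeast strain to compound; expose a parallel culture to vehicle; measure growth; express compound effect as inhibition relative to the vehicle culture.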

[14] = NCI Yeast Anticancer Drug Screen. Data for the mlh1 rad18 strain (AID 175); details: S. cerevisiae mlh1 rad18 strain growth inhibition, stronger effect = higher value
Summary of the method: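 Test agents were incubated with a yeast strain of defined genotype (DNA damage repair defect). Inhibition of growth was derived by comparison with vehicle-exposed cultures.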

[15] = NCI Yeast Anticancer Drug Screen. Data for the rad18 strain (AID 177); details: S. cerevisiae rad18 mutant growth inhibition, stronger effect = higher value
Summary of the method: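 A genetically defined yeast mutant impaired in DNA damage repair was treated with test compounds, then its growth was measured against cultures receiving vehicle alone.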

[16] = NCI Yeast Anticancer Drug Screen. Data for the sgs1 strain (AID 173);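 note: 0% = growth of vehicle-only control cultures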; details: S. cerevisiae sgs1 mutant, stronger effect = higher value
Summary of the method: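 Treat defined-mutant yeast with compound; measure growth; calculate inhibition relative to vehicle-treated cells.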

[17] = at 5.0 µM (retest, dose inferred, filed as 0.5)
[18] = at 50.0 µM (retest, dose inferred, filed as 5.0)

Measured: growth inhibition

O=C1Nc2ccccc2/C1=C/c1ccccc1
57.1% (inactive) and 96.2% (active): [8]; at 50.0 µM
15.8% (inactive) and 98% (active): [11]; at 50.0 µM
active: [1]; at 100.0 µM 80% | [4]; at 100.0 µM 71% | [5]; at 50.0 µM 81.6% and 98% | [5]; at 100.0 µM 82% | [7]; at 100.0 µM 73% | [12]; at 100.0 µM 88% | [13]; at 100.0 µM 81% | [15]; at 100.0 µM 86%
-40.7% (inactive) and 70.8% (active): [10]; at 50.0 µM
inactive: [1]; at 1.2 µM -2% | [1]; at 3.7 µM -1% | [1]; at 11.0 µM 7% | [1]; at 33.0 µM 37% | [2]; at 1.2 µM -1% | [2]; at 3.7 µM -2% | [2]; at 11.0 µM 0% | [2]; at 33.0 µM 6% | [2]; at 100.0 µM 34% | [3]; at 1.2 µM 0% | [3]; at 3.7 µM 1% | [3]; at 11.0 µM 10% | [3]; at 33.0 µM 35% | [3]; at 100.0 µM 53% | [4]; at 1.2 µM -6% | [4]; at 3.7 µM -22% | [4]; at 11.0 µM -8% | [4]; at 33.0 µM 17% | [5]; at 1.2 µM -3% | [5]; at 3.7 µM 1% | [5]; [17] -113% and -24% | [5]; at 11.0 µM 3% | [5]; at 33.0 µM 39% | [5]; [18] -9% and 10% | [6]; at 1.2 µM -3% | [6]; at 3.7 µM -5% | [6]; [17] -53% and -11% | [6]; at 11.0 µM -8% | [6]; at 33.0 µM 4% | [6]; [18] -56% and 30% | [6]; at 100.0 µM 51% | [7]; at 1.2 µM -4% | [7]; at 3.7 µM 6% | [7]; at 11.0 µM -2% | [7]; at 33.0 µM 14% | [8]; [17] -69% and -10% | [8]; [18] -52% and 29% | [9]; at 1.2 µM -9% | [9]; at 3.7 µM -9% | [9]; at 11.0 µM -12% | [9]; at 33.0 µM -1% | [9]; at 100.0 µM 17% | [10]; [17] -67% and -49% | [10]; [18] -83% and -8% | [11]; at 1.2 µM -9% | [11]; at 3.7 µM -14% | [11]; [17] -46% and -21% | [11]; at 11.0 µM -5% | [11]; at 33.0 µM 9% | [11]; [18] -62% and 22% | [11]; at 100.0 µM 51% | [12]; at 1.2 µM -3% | [12]; at 3.7 µM -3% | [12]; at 11.0 µM 2% | [12]; at 33.0 µM 35% | [13]; at 1.2 µM -5% | [13]; at 3.7 µM 10% | [13]; at 11.0 µM -5% | [13]; at 33.0 µM 30% | [14]; [17] -122% and -22% | [14]; [18] -79% and 51% | [15]; at 1.2 µM 0% | [15]; at 3.7 µM -1% | [15]; at 11.0 µM 8% | [15]; at 33.0 µM 52%
66.6% (inactive) and 97.2% (active): [6]; at 50.0 µM
63.5% (inactive) and 96.8% (active): [14]; at 50.0 µM

O=C1c2cccnc2C(=O)C2C3C=CC(C3)C12 (stereo unspecified)
inactive: [1]; at 1.2 µM 12% | [1]; at 3.7 µM 35% | [2]; at 1.2 µM 16% | [2]; at 3.7 µM 20% | [2]; at 11.0 µM 43% | [3]; at 1.2 µM 30% | [4]; at 1.2 µM 12% | [4]; at 3.7 µM 32% | [4]; at 11.0 µM 65% | [5]; at 1.2 µM 31% | [5]; [17] 29% | [6]; at 1.2 µM 19% | [6]; at 3.7 µM 34% | [6]; [17] 37% | [7]; at 1.2 µM 20% | [7]; at 3.7 µM 44% | [8]; [17] 56% | [9]; at 1.2 µM 10% | [9]; at 3.7 µM 16% | [9]; at 11.0 µM 30% | [10]; [17] -31% | [10]; at 50.0 µM 45.5% | [11]; at 1.2 µM 9% | [11]; at 3.7 µM 30% | [11]; [17] 57% | [12]; at 1.2 µM 16% | [12]; at 3.7 µM 36% | [13]; at 1.2 µM 28% | [13]; at 3.7 µM 55% | [16]; at 1.2 µM 18% | [16]; at 3.7 µM 36% | [15]; at 1.2 µM 29%
active: [1]; at 11.0 µM 78% | [1]; at 33.0 µM 94% | [1]; at 100.0 µM 98% | [2]; at 33.0 µM 91% | [2]; at 100.0 µM 99% | [3]; at 3.7 µM 82% | [3]; at 11.0 µM 92% | [3]; at 33.0 µM 96% | [3]; at 100.0 µM 97% | [4]; at 33.0 µM 94% | [4]; at 100.0 µM 98% | [5]; at 3.7 µM 73% | [5]; at 11.0 µM 91% | [5]; at 33.0 µM 97% | [5]; [18] 96% | [5]; at 50.0 µM 99.4% | [5]; at 100.0 µM 94% | [6]; at 11.0 µM 87% | [6]; at 33.0 µM 98% | [6]; [18] 98% | [6]; at 50.0 µM 99.5% | [6]; at 100.0 µM 99% | [7]; at 11.0 µM 87% | [7]; at 33.0 µM 99% | [7]; at 100.0 µM 99% | [8]; [18] 98% | [8]; at 50.0 µM 99.2% | [9]; at 33.0 µM 75% | [9]; at 100.0 µM 97% | [10]; [18] 85% | [11]; at 11.0 µM 72% | [11]; at 33.0 µM 95% | [11]; [18] 98% | [11]; at 50.0 µM 98.4% | [11]; at 100.0 µM 99% | [12]; at 11.0 µM 78% | [12]; at 33.0 µM 97% | [12]; at 100.0 µM 99% | [13]; at 11.0 µM 92% | [13]; at 33.0 µM 98% | [13]; at 100.0 µM 99% | [16]; at 11.0 µM 75% | [16]; at 33.0 µM 93% | [16]; at 100.0 µM 98% | [14]; [17] 72% | [14]; [18] 98% | [14]; at 50.0 µM 99.2% | [15]; at 3.7 µM 76% | [15]; at 11.0 µM 91% | [15]; at 33.0 µM 96% | [15]; at 100.0 µM 97%
